Assay outcomes as filed in PubChem.
The list is not random: actives were taken first. Their share in the collection is about 18%.
RORgamma inh – inhibitors of mouse ROR gamma transcriptional activity. P51450. Drosophila S2 Gal4-RORgamma UAS-luciferase reporter, 20 h. Potency, µM (highest dose often 53.6 µM), for the others: at the top dose activity change, negative = inhibition, hits mostly inhibitors. 310,000 compounds, 5.4% hits; further: potency means the concentration at half of the fitted maximal effect; nearly all actives have a fitted effect of over 60% in size
Target sequence (P51450 whole entry, looked up, the tested form may be a part): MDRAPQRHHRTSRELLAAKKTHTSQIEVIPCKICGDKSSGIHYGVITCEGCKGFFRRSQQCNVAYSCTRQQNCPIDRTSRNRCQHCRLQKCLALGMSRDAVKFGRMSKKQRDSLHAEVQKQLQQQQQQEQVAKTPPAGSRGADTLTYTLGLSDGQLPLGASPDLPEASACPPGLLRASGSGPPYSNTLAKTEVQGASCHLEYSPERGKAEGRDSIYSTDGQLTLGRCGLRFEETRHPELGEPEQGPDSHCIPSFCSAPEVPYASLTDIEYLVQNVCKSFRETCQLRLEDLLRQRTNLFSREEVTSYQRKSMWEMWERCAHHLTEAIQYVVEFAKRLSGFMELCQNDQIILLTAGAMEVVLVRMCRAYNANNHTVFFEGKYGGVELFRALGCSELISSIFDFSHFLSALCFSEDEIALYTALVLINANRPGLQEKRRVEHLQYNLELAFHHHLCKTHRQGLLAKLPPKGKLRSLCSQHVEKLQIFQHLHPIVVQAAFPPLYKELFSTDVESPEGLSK
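Drosophila S2 cells stably expressing Gal4-DBD/mouse RORγ fusion under metallothionein promoter plus UAS-luciferase; compound 1 h, then 700 uM CuSO4 induction for 20 h at ambient temperature; inhibition read as reduced luminescence.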
TDP1 cell CPT – DT40-hTDP1 cell growth loss with CPT | chicken DT40 Tdp1-/-;hTDP1 cells + 20 nM CPT, ATP luminescence, 48 h | Potency, µM (series often up to 46.2 µM), for the others: at the highest dose activity change, negative = growth inhibition, actives largely listed as inhibitors | 420,000 compounds, 12% hits; further: potency means the concentration at half of the fitted maximal effect; nearly all actives have a fitted effect of over 55% in size
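Chicken DT40 Tdp1-/- cells complemented with human TDP1, 400 cells/well, exposed to compounds plus 20 nM camptothecin for at least 48 h at 37 C; viability read as ATP content by CellTiter-Glo luminescence.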
IL1B secr inh – blocks inflammasome-driven IL-1 beta release | 360,000 compounds, 4.7% hits | activity change, % at 57.5 µM | AID 743279 | THP-1 LPS/ATP IL-1B secretion, AlphaLISA, 16 h; hits give low values; in the data active means activity change below about -50%; inconclusive means mostly about -30% to -49%
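THP-1 cells pretreated 1 hr with compounds (up to 57.5 uM final), then stimulated with LPS (250 ng/mL final) plus ATP (1.25 mM final); secreted IL-1B measured by AlphaLISA after 16 hr, decreased signal indicating inhibition.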
LDHA block – inhibitors of human lactate dehydrogenase A | P00338 | AID 1347041 | 480,000 compounds, 0.15% hits | purified LDHA, NADH/diaphorase-resazurin fluorescence; hits give low values | activity change, % (values are at about 110 or 230 µM); in the data active means activity change below about -30%; inconclusive means mostly about -25% to -30%;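 further: plate controls were DMSO wells for no effect and wells without enzyme for full effect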
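LDH5 2 nM; NADH 0.06 mM, pyruvate 0.2 mM; 200 mM Tris pH 7.4, EDTA, Tween-20; 5 min RT. Detection: diaphorase 0.133 mg/mL + resazurin 37 µM, fluorescence ex540/em590 at 0 and 20 min; normalized to enzyme-free and DMSO wells.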
DT40 TDP1 no CPT – qHTS for Inhibitors of human tyrosyl-DNA phosphodiesterase 1 (TDP1): qHTS in cells in absence of CPT | DT40 Tdp1-/- hTDP1 cells, no CPT, ATP luminescence, 48 h | 420,000 compounds, 15% hits | Potency, µM (top dose mostly 46.2 µM), without a hit: at the highest dose activity change, negative = growth inhibition, most hits filed as inhibitors | AID 686978, 2013; further: potency means the concentration at half of the fitted maximal effect; nearly all actives have a fitted effect of over 55% in size
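No-CPT arm: Tdp1-/-;hTDP1 DT40 cells (400/well) plus compounds, incubated ≥48 hr at 37 °C. Readout CellTiter-Glo luminescence.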
Gal4-VP16 FLuc – inhibits Gal4-VP16 luciferase reporter, ROR gamma counter-screen | Drosophila S2 Gal4-VP16 UAS-luciferase, luminescence, 20 h | 310,000 compounds, 3.5% hits | Potency, µM (highest dose often 53.6 µM), for the others: top-dose activity, negative = inhibition, actives largely listed as inhibitors;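 further: Gal4-VP16 expression switched on by copper sulfate through the metallothionein promoter; potency means the concentration at half of the fitted maximal effect; nearly all actives have a fitted effect of over 50% in size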
* = called active by the depositor; ? = inconclusive; . = no result given. Unless noted, the call rests on the fitted dose curve; in most records, active means well fitted curve in the direction sought with a large enough effect; inconclusive means small, poorly fitted or top-dose-only effect, or another doubt; inactive means no such curve, though single readings can be large; an effect the other way counts as inactive or inconclusive. Unless noted, on the % scale 0 is the no-effect control and ±100 the full control effect.

SMILES	RORgamma inh	TDP1 cell CPT	IL1B secr inh	LDHA block	DT40 TDP1 no CPT	Gal4-VP16 FLuc
CN1CCN(C(=O)c2cc3c(c(-c4cccc(C#CC(C)(C)O)c4)n2)[C@H](CCO)N(S(=O)C(C)(C)C)C3)CC1 (stereo partly specified)	.	2%	-11	2	6%	.
Cc1cc(/C=C2/SC(=S)N(c3cccc(C(F)(F)F)c3)C2=O)c(C)n1-c1cccnc1	.	0.73µM*	?	3	0.73µM*	.
CC(C)CCNC(=O)C1CCN(C(=O)N2CCOc3ccc(Cl)cc32)CC1	.	26µM*	.	-3	?	.
Cc1ccc(OCC(=O)Nc2ccc3oc(-c4ccccc4F)nc3c2)c(-n2cnnc2)c1	.	.	.	-2	.	.
Cc1ccc(C)c(-n2[nH]c3c4c(ccc3c2=O)C(=O)c2ccccc2C4=O)c1	6.3µM*	?	-7	9	?	-23%
O=C(O)CC1C(=O)NCCN1Cc1ccccc1Cl (stereo unspecified)	.	.	.	-1	.	.
CCOC(=O)COc1ccccc1/C=C(/C#N)c1nc2ccc(C)cc2[nH]1	.	.	.	11	.	.
CCC1CN(C(=O)N2CCC(C(=O)N3CCN(c4ccccc4F)CC3)CC2)c2ccccc2O1 (stereo unspecified)	.	16µM*	.	1	16µM*	.
Cc1c(CCC(=O)N2CCCCC2)c(=O)oc2cc(O)ccc12	.	.	.	1	.	.
CC(O)CNC(=O)C1CCN(Cc2nnnn2-c2ccccc2)CC1 (stereo unspecified)	.	.	.	1	.	.
CCC(=O)NC(=S)Nc1ccc(NC(=O)COc2ccccc2)cc1	-36%	-19%	0	-6	?	?
O=C(NC1CC1)c1cc(SCC(=O)N2CCCCC2)nc2ccccc12	.	.	.	-5	.	.
COc1ccc(OCC(O)CN2CCN(c3ccc(Cl)cc3)CC2)cc1 (stereo unspecified)	25%	-24%	15	0	?	4%
CCOc1ccccc1NC(=S)N1CCN(c2nc(-c3ccc(F)cc3)cs2)CC1	11µM*	21µM*	20	-2	15µM*	?
Cc1nc2ccc(Br)cc2c2c1CC(CBr)O2 (stereo unspecified)	23%	17%	-74*	-2	-21%	1%
Cc1ccc(C2=NN(C(=O)CCC(=O)O)C(c3ccc4nccnc4c3)C2)cc1 (stereo unspecified)	.	.	.	3	.	.
COc1ccc(CC2C(=O)N(C)c3ccc(Br)cc32)cc1 (stereo unspecified)	.	.	.	7	.	.
COC(=O)[C@@]12CCCN1[C@H](c1ccc(-c3ccc(Cl)c(Cl)c3)c(OC)c1)[C@H]1C(=O)N(C)C(=O)[C@H]12	.	13µM*	?	2	23µM*	.
Cc1nn2c(=O)cc(COC(=O)c3ccccc3NC(=O)C(C)C)nc2s1	.	?	.	-13	12µM*	.
Cc1cccn2cc(-c3ccccc3)nc12	11µM*	-10%	7	-7	-27%	-26%
CC(=O)NC12CC3CC(C1)CC(C(=O)NC1CCCc4ccccc41)(C3)C2 (stereo unspecified)	.	.	.	6	.	.
CC/C(=N\NC(=S)Nc1ccc(OC)cc1)c1ccc(OC(F)F)cc1	13µM*	2.9µM*	17	1	5.8µM*	?
NC(=S)NCc1ccccc1Cl	.	.	.	-1	.	.
CCCCOc1ccc(C(=O)Nc2ccc(N3CCN(C(C)=O)CC3)cc2)cc1	2%	-11%	8	1	?	-3%
C/C(=N\NC(=O)c1ccc(F)cc1)c1ccc(N2CCOCC2)cc1	-21%	15%	-15	-2	-10%	-3%
SMILES	RORgamma inh	TDP1 cell CPT	IL1B secr inh	LDHA block	DT40 TDP1 no CPT	Gal4-VP16 FLuc
CN(C)S(=O)(=O)c1ccc(S(=O)(=O)N(Cc2ccco2)Cc2ccccc2Cl)cc1	-19%	21µM*	9	-3	16µM*	18%
NC(=O)c1ccsc1NC(=O)COC(=O)Cc1c[nH]c2ccccc12	.	?	6	-4	16µM*	.
COc1ccc(NC(=O)c2cc(Br)c(O)c(OC)c2)cc1	.	.	.	-4	.	.
COc1ccccc1/C=C/C(=O)Oc1cccc2cccnc12	3.2µM*	?	0	0	16µM*	5.6µM*
O=C(CCNc1nc(Cl)nc2nc[nH]c12)NCCCO	.	.	.	-2	.	.
N#Cc1ccc(CN2CCC3(CCNCC3)CC2)cc1	-6%	?	.	.	18µM*	4%
Cc1ccc(C(C(=O)NC2CCCC2)N(C(=O)Cc2cccs2)c2ccc3c(c2)OCCO3)cc1 (stereo unspecified)	-33%	?	-58*	-10	?	2%
CCOC(=O)N1CCC(NC(=O)c2ccc3c(c2)N(Cc2ccc(Cl)cc2)C(=O)c2ccccc2S3(=O)=O)CC1	.	?	.	-5	23µM*	.
Cn1cccc1/C=N/N1CCN(Cc2cccc3ccccc23)CC1	-11%	?	?	4	13µM*	2%
ClCc1csc(-c2ccc(Cl)cc2)n1	2%	13µM*	?	2	15µM*	-15%
Fc1cccc(F)c1/C=N/NC(=S)Nc1ccc(Cl)c(Cl)c1	.	.	.	-5	.	.
CC(C)Oc1ccc(CNC(=O)C(C)n2ccc3cc(S(=O)(=O)N4CCCCCC4)ccc32)cc1 (stereo unspecified)	.	?	.	-9	21µM*	.
O=C(CN1CCCC1c1cccs1)Nc1cc(S(=O)(=O)N2CCCC2)ccc1Cl (stereo unspecified)	.	?	9	2	?	.
CCOc1ccc2[nH]c(=O)c(CN(CCc3ccccc3)C(=O)N3CCOCC3)cc2c1	-7%	?	2	1	?	-7%
